# Results: the supplement of paper PMC10849652
# About 7,900 targets were measured; listed, in parts, are those with a hit and a random draw of the rest. About 0.6% of all pairs of compound and target were hits. A number with no mark means an inactive call.
# How the values were obtained:
# Experiment in all cases: log2 fold change, soluble protein after heating vs DMSO (PISA); higher = thermal stabilisation; K562 cells, 10 uM, 30 min; active = over 0.2 and 3.5 SD of the protein, either way, in both replicates (recomputed)
# IRAK-1-4 Inhibitor I = compound: C1COCCN1CCN2C3=CC=CC=C3N=C2NC(=O)C4=CC(=CC=C4)[N+](=O)[O-] [IRAK-1-4 Inhibitor I]
# How it was run: (§1)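 K562 cells at 2×10^6 cells/mL were treated with 10 μM compound for 30 min. Aliquots were heated for 3 min across 48°C-58°C, pooled, and extracted in PBS with 0.5% NP-40 at 4°C; soluble protein was the supernatant after 21,000xg for 90 min. Soluble protein was quantified by TMTpro 16plex LC-MS/MS with channel sums equalised, and reported as log2 fold change in thermal stability against DMSO controls, with values from duplicates.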
# ibrutinib = compound: C=CC(=O)N1CCC[C@@H](n2nc(-c3ccc(Oc4ccccc4)cc3)c3c(N)ncnc32)C1 [ibrutinib]
# How it was run: as §1
# [1] = compound: CC(=O)c1cnc2ccc(-c3cc(Cl)c(O)c(Cl)c3)nc2c1N[C@H]1CC[C@H](CN(C)C)CC1
# How it was run: as §1
# ralimetinib = compound: CC(C)(C)Cn1c(N)nc2ccc(-c3[nH]c(C(C)(C)C)nc3-c3ccc(F)cc3)nc21 [ralimetinib]
# How it was run: as §1
# [2] = compound: CC(C)(O)CC(=O)NCCn1ccc2ncnc(Nc3ccc(Oc4cccc(C(F)(F)F)c4)c(Cl)c3)c21
# How it was run: as §1
# [3] = compound: CC(C)C1=C2N=C(C=C(N2N=C1)NCC3=CC=CC=C3)NCCCCCCN
# How it was run: as §1
# [4] = compound: CC(C)C[C@@H](C=O)NC(=O)[C@H](CC(C)C)NC(=O)[C@H](CC(C)C)NC(=O)OCc1ccccc1
# How it was run: as §1
# pinometostat = compound: CC(C)N(C[C@H]1O[C@@H](n2cnc3c(N)ncnc32)[C@H](O)[C@@H]1O)[C@H]1C[C@@H](CCc2nc3cc(C(C)(C)C)ccc3[nH]2)C1 [pinometostat]
# How it was run: as §1
# [5] = compound: CC1=C(C(CC(=O)N1)C2=CC=C(C=C2)C(F)(F)F)C(=O)NC3=C(C=C4C(=C3)C=NN4)F
# How it was run: as §1
# [6] = compound: CC1=C(C=C(C=C1)NC(=O)C2=CC(=CC=C2)C(C)(C)C#N)NC3=CC4=C(C=C3)N=CN(C4=O)C
# How it was run: as §1
# [7] = compound: CC1=C(C=C(C=C1)NC(=O)C2=CC(=CC=C2)N(C)C)NC(=O)C3=CC=C(C=C3)O
# How it was run: as §1
# [8] = compound: CC1=CC=C(C=C1)SC2=C3C=C(SC3=CN=C2)C(=O)N
# How it was run: as §1
# [9] = compound: CC1=NC(=CC=C1)C2=C(N=C(N2)C(C)(C)C)C3=CC4=NC=CN=C4C=C3
# How it was run: as §1
# Nexturastat A = compound: CCCCN(Cc1ccc(C(=O)NO)cc1)C(=O)Nc1ccccc1 [Nexturastat A]
# How it was run: as §1
# vemurafenib = compound: CCCS(=O)(=O)Nc1ccc(F)c(C(=O)c2c[nH]c3ncc(-c4ccc(Cl)cc4)cc23)c1F [vemurafenib]
# How it was run: as §1
# [10] = compound: CCCS(=O)(=O)Nc1ccc(F)c(C(=O)c2c[nH]c3ncc(Cl)cc23)c1F
# How it was run: as §1
# [11] = compound: CCCc1cc(C)[nH]c(=O)c1CNC(=O)c1cc(-c2ccnc(N3CCN(C)CC3)c2)cc2c1cnn2C(C)C
# How it was run: as §1
# givinostat = compound: CCN(CC)Cc1ccc2cc(COC(=O)Nc3ccc(C(=O)NO)cc3)ccc2c1 [givinostat]
# How it was run: as §1
# barasertib = compound: CCN(CCCOc1ccc2c(Nc3cc(CC(=O)Nc4cccc(F)c4)[nH]n3)ncnc2c1)CCOP(=O)(O)O [barasertib]
# How it was run: as §1
# [12] = compound: CC1=C(C2=C(C=C1)C(=O)C3=CC=CC=C3N2CCCN)C
# How it was run: as §1
# Chain of UniProt Q969G3 (Q969G3 whole entry, looked up): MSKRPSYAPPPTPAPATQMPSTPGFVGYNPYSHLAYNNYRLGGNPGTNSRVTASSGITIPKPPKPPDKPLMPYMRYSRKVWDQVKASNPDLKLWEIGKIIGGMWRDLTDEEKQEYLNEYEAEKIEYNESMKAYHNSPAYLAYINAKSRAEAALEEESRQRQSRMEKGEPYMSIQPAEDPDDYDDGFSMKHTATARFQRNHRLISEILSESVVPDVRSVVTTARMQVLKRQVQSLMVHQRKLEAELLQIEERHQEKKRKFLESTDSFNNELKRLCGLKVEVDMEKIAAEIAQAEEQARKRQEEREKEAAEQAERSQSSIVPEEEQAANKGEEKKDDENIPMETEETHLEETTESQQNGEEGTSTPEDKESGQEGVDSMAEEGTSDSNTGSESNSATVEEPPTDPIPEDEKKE
# Chain of UniProt Q9C0B7 (Q9C0B7 whole entry, looked up): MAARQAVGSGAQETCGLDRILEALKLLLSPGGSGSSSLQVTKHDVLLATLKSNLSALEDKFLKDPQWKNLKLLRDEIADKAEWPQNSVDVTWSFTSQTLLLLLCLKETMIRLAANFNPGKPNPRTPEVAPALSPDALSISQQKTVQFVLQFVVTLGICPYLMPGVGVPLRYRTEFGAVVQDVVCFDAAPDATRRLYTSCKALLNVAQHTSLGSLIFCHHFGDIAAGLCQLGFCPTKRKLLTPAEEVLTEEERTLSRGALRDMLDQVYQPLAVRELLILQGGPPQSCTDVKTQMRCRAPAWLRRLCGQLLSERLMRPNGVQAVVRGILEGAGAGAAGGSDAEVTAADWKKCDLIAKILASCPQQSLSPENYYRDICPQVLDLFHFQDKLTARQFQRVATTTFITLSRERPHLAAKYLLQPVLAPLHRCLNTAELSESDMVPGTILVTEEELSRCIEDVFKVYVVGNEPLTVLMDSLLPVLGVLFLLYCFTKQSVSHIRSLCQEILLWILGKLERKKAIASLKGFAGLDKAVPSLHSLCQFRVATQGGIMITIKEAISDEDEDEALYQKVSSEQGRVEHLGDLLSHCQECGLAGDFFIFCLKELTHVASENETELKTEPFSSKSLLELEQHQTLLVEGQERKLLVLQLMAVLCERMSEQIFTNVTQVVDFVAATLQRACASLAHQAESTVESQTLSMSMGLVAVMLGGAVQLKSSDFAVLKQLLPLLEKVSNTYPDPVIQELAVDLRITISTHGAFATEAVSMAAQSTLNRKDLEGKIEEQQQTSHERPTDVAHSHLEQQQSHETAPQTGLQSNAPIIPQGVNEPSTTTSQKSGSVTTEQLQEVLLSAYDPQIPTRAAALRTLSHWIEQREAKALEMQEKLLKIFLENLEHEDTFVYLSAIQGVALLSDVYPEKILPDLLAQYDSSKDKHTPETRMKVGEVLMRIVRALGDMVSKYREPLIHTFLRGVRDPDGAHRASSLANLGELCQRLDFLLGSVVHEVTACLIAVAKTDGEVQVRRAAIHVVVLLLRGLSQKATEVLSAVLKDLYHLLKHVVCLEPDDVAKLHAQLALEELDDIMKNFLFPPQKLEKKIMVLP
# Chain of UniProt P36897 (P36897 whole entry, looked up): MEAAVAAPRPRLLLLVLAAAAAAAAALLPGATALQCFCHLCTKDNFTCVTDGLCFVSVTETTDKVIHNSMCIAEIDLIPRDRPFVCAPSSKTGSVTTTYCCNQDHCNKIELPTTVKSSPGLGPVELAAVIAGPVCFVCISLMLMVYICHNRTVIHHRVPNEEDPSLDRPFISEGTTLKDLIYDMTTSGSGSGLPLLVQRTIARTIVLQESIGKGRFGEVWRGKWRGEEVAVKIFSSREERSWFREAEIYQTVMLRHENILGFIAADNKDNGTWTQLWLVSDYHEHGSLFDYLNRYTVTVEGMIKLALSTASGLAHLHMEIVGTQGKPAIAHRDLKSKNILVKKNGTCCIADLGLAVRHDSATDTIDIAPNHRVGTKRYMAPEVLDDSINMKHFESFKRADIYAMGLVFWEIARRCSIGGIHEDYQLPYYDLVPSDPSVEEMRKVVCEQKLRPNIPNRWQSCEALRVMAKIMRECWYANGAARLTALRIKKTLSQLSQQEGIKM
# Chain of UniProt Q08AE8 (Q08AE8 whole entry, looked up): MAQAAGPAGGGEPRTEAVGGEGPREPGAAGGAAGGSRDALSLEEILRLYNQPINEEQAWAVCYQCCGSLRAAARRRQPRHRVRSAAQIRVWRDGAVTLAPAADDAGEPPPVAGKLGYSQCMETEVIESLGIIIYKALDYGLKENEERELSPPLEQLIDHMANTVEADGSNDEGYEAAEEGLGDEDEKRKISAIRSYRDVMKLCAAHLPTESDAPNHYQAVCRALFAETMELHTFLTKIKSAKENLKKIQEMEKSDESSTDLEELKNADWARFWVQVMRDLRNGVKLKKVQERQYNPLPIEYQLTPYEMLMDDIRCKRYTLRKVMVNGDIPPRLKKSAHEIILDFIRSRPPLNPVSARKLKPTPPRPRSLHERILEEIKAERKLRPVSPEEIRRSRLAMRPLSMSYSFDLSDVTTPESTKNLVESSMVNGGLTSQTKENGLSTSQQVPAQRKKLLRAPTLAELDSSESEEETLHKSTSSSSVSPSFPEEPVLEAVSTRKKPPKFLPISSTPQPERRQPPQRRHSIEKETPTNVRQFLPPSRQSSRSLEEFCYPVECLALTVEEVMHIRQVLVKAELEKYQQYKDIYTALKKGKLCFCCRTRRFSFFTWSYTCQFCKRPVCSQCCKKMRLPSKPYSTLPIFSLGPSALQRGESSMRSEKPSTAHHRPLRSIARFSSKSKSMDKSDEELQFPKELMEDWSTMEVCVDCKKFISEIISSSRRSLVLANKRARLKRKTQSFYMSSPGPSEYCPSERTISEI
# Chain of UniProt P42229 (P42229 whole entry, looked up): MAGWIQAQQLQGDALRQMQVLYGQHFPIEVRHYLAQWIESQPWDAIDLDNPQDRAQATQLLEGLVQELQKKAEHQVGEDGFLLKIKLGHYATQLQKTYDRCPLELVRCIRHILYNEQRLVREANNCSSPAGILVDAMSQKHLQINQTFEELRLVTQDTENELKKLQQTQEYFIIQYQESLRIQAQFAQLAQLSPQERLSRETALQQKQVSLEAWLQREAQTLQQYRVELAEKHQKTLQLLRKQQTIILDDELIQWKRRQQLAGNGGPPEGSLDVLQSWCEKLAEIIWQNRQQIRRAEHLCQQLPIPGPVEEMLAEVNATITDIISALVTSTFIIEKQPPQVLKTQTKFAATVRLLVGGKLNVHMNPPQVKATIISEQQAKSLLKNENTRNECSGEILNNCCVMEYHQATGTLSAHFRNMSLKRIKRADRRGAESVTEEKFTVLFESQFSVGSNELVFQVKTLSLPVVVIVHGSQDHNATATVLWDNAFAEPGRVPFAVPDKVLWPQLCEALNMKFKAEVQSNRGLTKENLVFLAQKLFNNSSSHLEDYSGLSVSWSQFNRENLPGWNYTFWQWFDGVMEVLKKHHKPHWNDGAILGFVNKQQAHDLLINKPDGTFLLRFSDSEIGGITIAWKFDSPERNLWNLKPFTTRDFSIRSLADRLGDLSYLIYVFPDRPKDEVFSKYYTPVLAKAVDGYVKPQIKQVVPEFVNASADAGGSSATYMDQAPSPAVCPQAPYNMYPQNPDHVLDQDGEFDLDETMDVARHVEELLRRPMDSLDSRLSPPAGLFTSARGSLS
# Chain of UniProt Q969Z0 (Q969Z0 whole entry, looked up): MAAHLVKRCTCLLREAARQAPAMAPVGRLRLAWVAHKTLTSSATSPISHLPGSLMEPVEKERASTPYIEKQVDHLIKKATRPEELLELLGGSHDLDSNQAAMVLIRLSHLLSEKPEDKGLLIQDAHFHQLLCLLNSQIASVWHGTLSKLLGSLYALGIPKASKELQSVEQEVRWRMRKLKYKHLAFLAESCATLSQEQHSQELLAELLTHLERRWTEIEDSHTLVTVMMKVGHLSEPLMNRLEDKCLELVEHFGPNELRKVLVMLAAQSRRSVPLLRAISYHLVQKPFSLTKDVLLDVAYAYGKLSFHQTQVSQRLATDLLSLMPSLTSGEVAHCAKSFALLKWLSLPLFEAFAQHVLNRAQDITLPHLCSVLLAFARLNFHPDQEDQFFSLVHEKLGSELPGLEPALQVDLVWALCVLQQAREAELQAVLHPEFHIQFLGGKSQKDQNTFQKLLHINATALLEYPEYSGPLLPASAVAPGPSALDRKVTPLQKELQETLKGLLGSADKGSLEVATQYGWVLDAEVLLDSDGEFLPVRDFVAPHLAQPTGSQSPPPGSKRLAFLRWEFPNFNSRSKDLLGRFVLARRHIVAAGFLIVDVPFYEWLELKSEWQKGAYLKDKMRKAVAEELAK
# Chain of UniProt Q5JUR7 (Q5JUR7 whole entry, looked up): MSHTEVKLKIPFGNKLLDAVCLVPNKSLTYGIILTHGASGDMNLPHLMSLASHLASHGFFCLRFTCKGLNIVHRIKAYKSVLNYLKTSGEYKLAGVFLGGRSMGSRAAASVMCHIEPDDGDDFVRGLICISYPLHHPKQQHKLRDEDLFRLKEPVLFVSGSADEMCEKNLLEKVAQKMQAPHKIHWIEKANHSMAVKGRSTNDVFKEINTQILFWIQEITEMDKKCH
# Chain of UniProt Q9BWG4 (Q9BWG4 whole entry, looked up): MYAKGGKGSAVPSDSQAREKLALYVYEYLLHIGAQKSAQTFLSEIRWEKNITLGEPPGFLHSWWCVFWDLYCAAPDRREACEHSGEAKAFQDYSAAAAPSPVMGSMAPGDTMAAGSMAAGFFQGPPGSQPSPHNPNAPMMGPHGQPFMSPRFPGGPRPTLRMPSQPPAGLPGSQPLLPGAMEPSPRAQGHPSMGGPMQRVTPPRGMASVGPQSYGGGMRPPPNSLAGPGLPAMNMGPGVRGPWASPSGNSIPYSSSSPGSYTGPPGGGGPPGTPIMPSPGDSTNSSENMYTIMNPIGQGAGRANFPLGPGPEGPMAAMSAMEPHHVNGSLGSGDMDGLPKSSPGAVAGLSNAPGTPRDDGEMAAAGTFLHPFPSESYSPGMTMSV
# Chain of UniProt Q13242 (Q13242 whole entry, looked up): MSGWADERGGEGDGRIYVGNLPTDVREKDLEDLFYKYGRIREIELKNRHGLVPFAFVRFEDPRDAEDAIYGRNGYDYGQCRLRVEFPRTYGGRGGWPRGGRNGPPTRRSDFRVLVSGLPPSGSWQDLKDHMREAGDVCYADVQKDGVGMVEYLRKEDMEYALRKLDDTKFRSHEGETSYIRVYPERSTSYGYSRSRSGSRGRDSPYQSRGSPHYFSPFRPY
Target,log2 fold change (IRAK-1-4 Inhibitor I),log2 fold change (ibrutinib),log2 fold change [1],log2 fold change (ralimetinib),log2 fold change [2],log2 fold change [3],log2 fold change [4],log2 fold change (pinometostat),log2 fold change [5],log2 fold change [6],log2 fold change [7],log2 fold change [8],log2 fold change [9],log2 fold change (Nexturastat A),log2 fold change (vemurafenib),log2 fold change [10],log2 fold change [11],log2 fold change (givinostat),log2 fold change (barasertib),log2 fold change [12]
SRSF9 (UniProt Q13242),-0.094,0.106,-0.13,0.199,0.219,0.019,0.171,0.29,-0.011,-0.044,0.015,-0.083,-0.082,0.37,-0.116,0.076,0.075,0.151,-0.082,–
SLC44A2 isoform 2 (UniProt Q8IWA5),0.092,0.055,0.034,-0.128,-0.006,0.296 (active),-0.047,0.056,-0.078,0.084,-0.033,–,-0.024,0.05,0.038,–,-0.029,-0.027,-0.012,0.034
STAT5A (UniProt P42229),-0.116,-0.088,-0.164,0.046,0.019,-0.053,0.006,0.033,-0.002,-0.033,-0.113,0.072,0.011,-0.009,0.067,0.067,0.141,0.156,0.096,-0.009
ST3GAL2 (UniProt Q16842),-0.183,-0.105,-0.115,-0.009,0.119,-0.12,0.066,-0.031,-0.037,0.064,-0.054,-0.216,0.066,-0.012,-0.032,-0.013,0.212,0.078,0.112,0.046
SOX5 (UniProt P35711),0.067,0.115,-0.028,0.037,–,-0.086,0.368,-0.088,-0.051,-0.125,0.004,-0.144,0.02,–,-0.05,-0.063,0.042,0.013,-0.119,-0.081
SNX6 (UniProt Q9UNH7),0.012,0.035,-0.233,-0.035,-0.249,-0.234,0.013,0.048,0.026,-0.04,-0.016,0.019,0.021,-0.025,-0.003,0.076,0.006,0.077,0.079,-0.013
SYNE1 (UniProt Q8NF91),0.062,-0.015,-0.398,0.127,-0.212,0.097,0.064,0.002,-0.031,-0.126,-0.051,–,-0.17,0.612 (active),-0.045,–,-0.044,0.199,0.047,0.075
TBRG4 (UniProt Q969Z0),-0.031,0,-0.188,-0.134,-0.578 (active),-0.624,-0.038,-0.014,0.029,0.08,-0.006,0.073,0.151,-0.072,0.05,0.185,-0.059,0.099,0.125,-0.171
TANGO6 (UniProt Q9C0B7),-0.117,-0.077,0.052,0.197,-0.153,-0.098,-0.068,0,0.013,0.069,-0.006,0.039,0.031,-0.051,–,0.068,-0.052,0.131,0.048,0.006
SPIRE1 (UniProt Q08AE8),-0.065,0.032,0,0.008,0.073,0.181,0.09,-0.006,-0.036,–,0.013,–,-0.025,0.31,-0.011,–,-0.062,0.185,-0.014,0.029
SNX15 (UniProt Q9NRS6),-0.031,-0.112,-0.111,-0.051,–,–,0.021,-0.069,-0.099,-0.25,-0.009,-0.015,-0.089,–,-0.122,-0.021,0.061,–,0.012,-0.016
TGFBR1 isoform 2 (UniProt P36897),-0.004,0.006,0.329 (active),0.072,-0.043,0.025,0.049,-0.047,-0.022,-0.112,0.023,-0.058,–,0.038,0.044,0.028,-0.062,0.07,-0.028,0.019
SSBP4 (UniProt Q9BWG4),0.013,0.001,-0.081,-0.131,–,0.058,0.011,0.09,0.013,0.056,-0.017,-0.133,0.003,–,–,0.021,-0.036,-0.042,0.053,0.015
TEX30 (UniProt Q5JUR7),-0.013,0.08,-0.048,0.053,-0.251,-0.075,0.03,0.105,0.061,–,-0.182,0.047,-0.062,0.009,0.138,0.037,-0.119,-0.146,0.019,0.028
SPAG9 isoform 4 (UniProt O60271),-0.027,0.349,0.14,0.191,–,-0.202,0.049,0.061,-0.003,0.184,-0.025,–,-0.038,–,0.174,–,0.028,0.021,0.176,-0.243
SYNE2 isoform 2 (UniProt Q8WXH0),0.046,-0.037,0.059,0.01,–,0.078,0.059,-0.024,0,-0.084,0.014,0.064,-0.131,–,-0.04,0,-0.171,0.43,0.079,0.044
SMARCE1 (UniProt Q969G3),-0.29,0.185,-0.006,0.163,-0.043,-0.128,-0.037,-0.031,0.21,-0.025,-0.058,-0.003,0.074,0.121,-0.123,0.085,-0.522,0.028,0.042,-0.091
